Screens deposited in PubChem by several laboratories.
Rows were chosen to be rich in hits. Some 1.4% of all compounds tested hit in one or more screens of this group.
HNF4A DNA FP: change in binding of human HNF4 alpha to DNA; P41235; HNF4a-FITC DNA binding, fluorescence polarization, 1 h; activity change, % at 10 µM; 360,000 compounds, 0.3% hits; in the data active = activity change above about 30%, passing the limit was not always enough
IDE inh: inhibits human insulin-degrading enzyme in HEK cells; FAbetaB cleavage, fluorescence polarization; inhibition, % at 5.59 µM; 320,000 compounds, 0.41% hits;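 active = percent inhibition above the average of all tested compounds plus 3 SD, set per screening campaign, cut at about 16% in these data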;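 also: IDE supplied by intact live HEK cells; FP after avidin binding of uncleaved biotin substrate so inhibition keeps polarization high; 0% = DMSO wells and 100% = 60 µM reference IDE inhibitor Ii1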
Target sequence (P14735 whole entry, looked up): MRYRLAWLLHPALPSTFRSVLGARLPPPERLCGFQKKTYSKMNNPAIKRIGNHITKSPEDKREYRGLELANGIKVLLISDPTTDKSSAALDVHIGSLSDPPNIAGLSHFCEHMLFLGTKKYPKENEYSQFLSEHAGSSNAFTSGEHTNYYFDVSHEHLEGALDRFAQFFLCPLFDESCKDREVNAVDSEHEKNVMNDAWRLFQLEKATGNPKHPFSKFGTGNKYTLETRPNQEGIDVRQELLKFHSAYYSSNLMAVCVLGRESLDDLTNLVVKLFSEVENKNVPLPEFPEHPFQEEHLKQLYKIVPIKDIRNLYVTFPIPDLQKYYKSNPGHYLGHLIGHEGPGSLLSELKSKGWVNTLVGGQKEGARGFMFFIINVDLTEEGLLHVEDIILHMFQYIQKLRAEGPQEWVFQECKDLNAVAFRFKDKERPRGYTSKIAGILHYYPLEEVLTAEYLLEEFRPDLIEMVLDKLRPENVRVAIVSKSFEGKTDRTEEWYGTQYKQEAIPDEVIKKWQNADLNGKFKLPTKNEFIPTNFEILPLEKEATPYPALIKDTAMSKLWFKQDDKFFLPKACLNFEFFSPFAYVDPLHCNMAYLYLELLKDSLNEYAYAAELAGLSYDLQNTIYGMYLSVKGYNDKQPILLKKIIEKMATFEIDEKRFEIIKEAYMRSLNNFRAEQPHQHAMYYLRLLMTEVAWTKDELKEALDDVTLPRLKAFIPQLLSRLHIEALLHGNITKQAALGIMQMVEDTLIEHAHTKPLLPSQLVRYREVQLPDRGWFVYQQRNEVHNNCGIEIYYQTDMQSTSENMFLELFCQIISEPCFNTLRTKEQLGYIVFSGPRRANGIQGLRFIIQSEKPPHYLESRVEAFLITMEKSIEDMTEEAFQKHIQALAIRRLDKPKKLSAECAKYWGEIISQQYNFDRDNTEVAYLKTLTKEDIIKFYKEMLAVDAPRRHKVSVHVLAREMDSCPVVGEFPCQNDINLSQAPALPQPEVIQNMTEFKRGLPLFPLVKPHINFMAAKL
CRFR2-BP ag: CRF-BP/CRF-R2 complex agonism; HEK293 CRF-R2/CRF-BP, calcium dye fluorescence (FLIPR); percent of saturating CRF peptide response; activation, % at 13.2 µM; 350,000 compounds, 0.46% hits;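 active = activation of at least 50%, plus an integration ratio under a set limit after plate pattern correction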;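 also: plate controls were neutral control wells without compound for no effect and CRF at EC100 for full effect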
IDE cell activ: boosts human insulin-degrading enzyme activity in HEK cells | 340,000 compounds, 0.073% hits | FAbeta-B cleavage, fluorescence polarization; 0% vehicle, 100% cell-free pure enzyme wells | activation, % at 5.96 µM;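 active = activation above the mean of all tested compounds plus 3 SD, set per screening campaign, cut at about 17% in these data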
TPT1 inh: C. albicans TPT1 enzyme inhibition; inhibition, % at 5 µM; 300,000 compounds, 0.81% hits; recombinant caTPT1, FP RNA substrate dephosphorylation;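 active = inhibition above the mean of all tested compounds plus 3 SD, set per screening campaign, cut at about 24% in these data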;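 also: plate controls were DMSO alone for no effect and ferristatin control at 100 nM for full effect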
caTPT1 confirm: confirmation of Candida albicans TPT1 inhibitors. recombinant caTPT1, fluorescence polarization, RNase T1 coupled. 2,400 compounds, 74% hits. inhibition, % at 5 µM. AID 2149. shares compounds with TPT1 inh;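 active = inhibition above the primary screen limit, the mean inhibition of all tested compounds plus 3 SD, cut at about 25% in these data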
RNase T1 inh: RNase T1 inhibition in TPT1 counter-screen | RNase T1 cleavage, fluorescence polarization, 1536-well | inhibition, % at 5 µM | shares compounds with TPT1 inh | 2,400 compounds, 83% hits;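 active = inhibition above the solvent-only control well mean plus 3 SD, limit set per screening run, cut at about 23% in these data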;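 also: plate controls were DMSO wells with enzyme for no effect and wells without RNase T1 for full effect; inhibitors block cleavage so intact labeled substrate keeps polarization high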
* hit, by the source's call; / = no result given.

SMILES	HNF4A DNA FP	IDE inh	CRFR2-BP ag	IDE cell activ	TPT1 inh	caTPT1 confirm	RNase T1 inh
CN=Cc1sc2ccccc2c1O	-4	0	-1	0	0	/	/
CCCCn1nnnc1C(c1cc2ccccc2o1)N(C)Cc1ccccc1 (configuration not stated)	-5	/	/	/	/	/	/
Cc1cc(OCC(=O)NNC(=S)NC(=O)c2cccs2)ccc1Cl	3	/	45	6	/	/	/
CCN(Cc1ccccc1)c1ccc(/C=C(\C#N)c2ccccn2)cc1	25	8	8	-3	67*	46*	50*
COc1ccc(C)cc1-n1nnnc1SCC(=O)NC1CC1	0	-3	-1	4	/	/	/
CCN(CC)S(=O)(=O)c1ccc(C(=O)N2CCN(CCN3C(=O)c4cccc5cccc(c45)C3=O)CC2)cc1	/	2	/	/	-2	/	/
O=[N+]([O-])c1cccc(-c2nnc3ccc4ccccc4n23)c1	-1	0	-1	-1	-2	/	/
COc1ccccc1CNC(=O)C(=O)NCCC1CCCCN1S(=O)(=O)c1ccc(C)cc1 (configuration not stated)	0	8	0	1	1	/	/
O=C(NCCCN1CCOCC1)C1CCN(S(=O)(=O)c2ccccc2)CC1	1	3	0	3	-1	/	/
Cc1nc(-[n+]2nc(-c3ccncc3)nn2-c2ccccc2)sc1C	-4	/	/	/	/	/	/
COc1cccc(CN(C)S(=O)(=O)c2c(C)noc2C)c1OC	-5	/	1	2	/	/	/
CC(=O)c1cccc(-c2ccc3c(=O)[nH]c(Nc4ccccc4)cc3c2)c1	12	5	3	0	30*	59*	71*
COc1ccc(C(C)(O)c2nc(-c3ccc(N(C)C)cc3)cs2)cc1 (configuration not stated)	2	/	/	/	/	/	/
Cc1cc(N2C(=O)C(O)=C(C(=O)c3cc4ccccc4o3)C2c2cccs2)no1 (configuration not stated)	7	4	4	-4	41*	30*	39*
CCN(CC)c1ccc(C=N/C(C#N)=C(\N)C#N)cc1	28	12	35	-4	83*	116*	121*
CCC(C)N1C(=O)/C(=C/c2c(NCCCOC(C)C)nc3c(C)cccn3c2=O)SC1=S (configuration not stated)	2	14	59*	-34	151*	165*	156*
CNS(=O)(=O)c1cccc(C(=O)NCC(C)(C)N2CCCCC2)c1	1	3	0	0	-8	/	/
O=C(COC(=O)/C=C/c1ccc(C(F)(F)F)cc1)NCC1CCCCC1	-6	6	0	1	2	/	/
CCCC1=[N+](CC(=O)c2ccc(Br)cc2)CCn2cccc21	7	-5	5	-6	118*	9	18
Cc1ccc(NC(=O)N/C=C/c2ccco2)cc1C	7	4	-1	6	24*	61*	73*
CCC(C)n1c(-c2ccco2)nc2nc3ccccc3nc21 (configuration not stated)	/	6	/	/	27*	15	19
O=C(O)C1(S(=O)(=O)c2ccc(Cl)cc2)CCC1	4	3	-1	2	1	/	/
Cc1ccc(S(=O)(=O)NN2C(=O)/C(=C/c3cccn3C)SC2=S)cc1	/	-12	/	/	57*	60*	74*
CN(C(=O)c1cccc(NC(=O)Cc2ccc(NC(=O)C3CCCN(C(=O)c4ccccc4)C3)cc2)c1)C1CCCCC1 (configuration not stated)	3	/	-1	6	/	/	/
Cc1cc(=O)n2nc(N3CCCC3C(=O)Nc3cccc(Cl)c3C)sc2n1 (configuration not stated)	13	2	-2	-7	30*	92*	103*
CN(C)C(=O)c1ccc(NC(=O)COC(=O)Cn2cc(C(F)(F)F)ccc2=O)cc1	-3	-2	1	3	/	/	/
CCN1/C(=C/c2ccc3ccccc3[n+]2CCCS(=O)(=O)[O-])C=Cc2cc(C)ccc21	7	/	2	-1	/	/	/
CCCn1c(N)c(C(=O)CSc2nc3ncc(Cl)cc3[nH]2)c(=O)[nH]c1=O	-3	-4	-1	6	/	/	/
